Source: PubChem BioAssay (NCI)
The panel holds about 79,000 compounds, 15% with a hit somewhere; the sample as a whole holds those more often. The source made the active and inactive calls. Rule as the data show it: active = growth inhibition above about 70%; inactive = the rest. Where a SMILES comes first, the peptide text is derived from it. The star is where a group is joined. Trt = c1ccc(C(c2ccccc2)(c2ccccc2)*)cc1

Assays:
[1] = NCI Yeast Anticancer Drug Screen. Data for the rad50 strain (AID 155);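 also: 0% = growth of vehicle-only cultures of the same strain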; details: S. cerevisiae rad50 strain growth inhibition; at 50.0 µM; hits give high values
Outline: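 Cells are treated with compound, grown, and their growth is then scored against vehicle-only cultures of the same repair-deficient yeast strain.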

[2] = NCI Yeast Anticancer Drug Screen. Data for the mec2-1 strain (AID 157); details: S. cerevisiae mec2-1 strain, at 50.0 µM, hits give high values
Outline: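 Yeast mec2-1 mutant treated with compound. Readout: growth inhibition vs vehicle controls.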

[3] = NCI Yeast Anticancer Drug Screen. Data for the sgs1 mgt1 strain (AID 161);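 also: 0% = growth of cultures given vehicle only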; details: S. cerevisiae sgs1 mgt1 strain, at 50.0 µM, hits give high values
Outline: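 Inhibition of yeast growth, normalised to vehicle-treated controls, is reported for a strain bearing genetic alterations in DNA damage repair.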

[4] = NCI Yeast Anticancer Drug Screen. Data for the cln2 rad14 strain (AID 165);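 also: 0% = growth equal to vehicle treated cultures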; details: S. cerevisiae cln2 rad14 strain, at 50.0 µM, hits give high values
Outline: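 cln2 rad14 yeast strain; compound exposure; growth inhibition read vs vehicle controls.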

[5] = NCI Yeast Anticancer Drug Screen. Data for the bub3 strain (AID 167); details: S. cerevisiae bub3 mutant strain, at 50.0 µM, hits give high values
Outline: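 Part of a panel of yeast mutants defective in DNA damage repair or cell cycle regulation. Each strain is grown with compound, and inhibition is calculated relative to solvent-treated cultures.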

[6] = NCI Yeast Anticancer Drug Screen. Data for the mlh1 rad18 strain (AID 175); details: S. cerevisiae mlh1 rad18 strain growth inhibition; at 50.0 µM; hits give high values
Outline: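 Yeast w/ defined DNA-repair lesions; compound exposure; growth vs vehicle controls → % inhibition.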

Measured: growth inhibition

CCN(CC)C(=O)c1c2nc3c(C(=O)N(CC)CC)ccc(C)c3oc-2c(C)c(=O)c1N
inactive: [1] 24.6% | [2] 7.35% | [3] 7.85% | [4] 19.9% | [5] 0.9% | [6] 20.2%

O=C1NC2(CCCC2)C(=O)NC12CCCC2
inactive: [1] -21.1% | [2] -22.1% | [3] -1.45% | [4] -13.2% | [5] -26.2% | [6] 1.35%

O=C(NC1=C(Cl)C(=O)c2ccccc2C1=O)C(=O)c1c(O)c2ccccc2oc1=O
active: [1] 83.5% | [2] 85.8% | [3] 87.8% | [4] 84.2% | [5] 84.6% | [6] 91.3%

O=C(O)c1nc2ccccc2c(=O)[nH]1
inactive: [1] -3.4% | [2] -4.25% | [3] -9.7% | [4] -43.1% | [5] -12.2% | [6] -4.6%

CC(C)CC(=O)NC(C(=O)NC(C(=O)NC(CC(C)C)C(O)CC(=O)NC(C)C(=O)NC(CC(C)C)C(O)CC(=O)O)C(C)C)C(C)C (stereo unspecified)
inactive: [1] 5.8% | [2] -18.4% | [3] -20.9% | [4] 7.6% | [5] 5.95% | [6] -9.75%

CCN(CC)CCN(C)CCN(CC)CC
inactive: [1] 14.1% | [2] 1.7% | [3] 18.6% | [4] 9.8% | [5] 38.7% | [6] 17.6%

CCCCCCCCCCCCCCCCCC(=O)OCC1CO1 (stereo unspecified)
inactive: [1] 23.2% | [2] 10.3% | [3] 21.6% | [4] 13.2% | [5] 18.9% | [6] 21.1%

CN(C)c1ccc(S(=O)c2ccc(N(C)C)cc2)cc1
inactive: [1] -30.4% | [2] -27.9% | [3] -44.9% | [4] -4.75% | [5] -48.4% | [6] -35%

Clc1ccc(N=C(Oc2ccc(Cl)cc2)c2ccccc2)cc1
inactive: [1] 4.95% | [2] 7.35% | [3] -4.85% | [4] -12.4% | [5] 0.25% | [6] 3.6%

CCC(=O)Nc1cc(Cl)ccc1C
inactive: [1] 46.6% | [2] 31.4% | [3] 26.3% | [4] 23.4% | [5] 9.25% | [6] 26.3%

NC(=Nc1ccc(Br)cc1)/N=C(/N)Nc1cccc(S(=O)(=O)Nc2ncc(Cl)cn2)c1
inactive: [1] 10.2% | [2] -8.75% | [3] 25.2% | [4] 15.8% | [5] 1.95% | [6] 4.95%

O=[N+]([O-])c1ccc(S(=O)(=O)N/N=C/C=C/c2ccccc2[N+](=O)[O-])cc1
inactive: [1] 5% | [2] -5.65% | [3] 7.35% | [4] -7.55% | [5] 16.4% | [6] 39.1%

COC(=O)C1(C(=O)OC)C/C(C)=C(/C)SCCCS1
inactive: [1] -12.7% | [2] -5.6% | [3] -14.8% | [4] 19.9% | [5] -23.1% | [6] -26.4%

CCN(CC)CCN1C(=O)C(=O)N(c2cccc3ccccc23)C1=O
inactive: [1] -26.9% | [2] -15.7% | [3] -14.9% | [4] -14.2% | [5] -31.9% | [6] -10.2%

CC(=O)OC1CCC2(C)C(=CCC3C2CCC2(C)C3CCC23SCCS3)C1 (stereo unspecified)
inactive: [1] 24% | [2] -3% | [3] 4.25% | [4] -60.1% | [5] -2.9% | [6] 9.6%

NC1=C(Br)C(=O)c2[nH]c(=O)[nH]c(=O)c2C1=O
inactive: [1] 18.8% | [2] 7.6% | [3] 24.4% | [4] -4% | [5] 7.15% | [6] 20.6%

CC1=C(C(=O)Nc2ccc([N+](=O)[O-])cc2)C(c2cccc([N+](=O)[O-])c2)C(C(=O)Nc2ccc([N+](=O)[O-])cc2)=C(C)N1
inactive: [1] -9.25% | [2] -4.4% | [3] 12.9% | [4] -17.1% | [5] -15.3% | [6] -15.1%

O=C(CC(=O)c1ccc(Cl)cc1)c1ccc(Cl)cc1
inactive: [1] 12.9% | [2] 14.5% | [3] -3.95% | [4] 0.35% | [5] 8.9% | [6] 4.45%

COC(=O)C(NC(=O)C(N)CSC(c1ccccc1)(c1ccccc1)c1ccccc1)C(C)C (stereo unspecified) (H-Cys(Trt)-Val-OMe; configuration not given here)
active: [1] 97.3% | [2] 98.6% | [3] 98.7% | [4] 95.2% | [5] 97.6% | [6] 98.5%

COc1cc2cc(C)c(C)cc2cc1OC
inactive: [1] -5.8% | [2] 13.7% | [3] -4% | [4] -22.9% | [5] -21.9% | [6] 5.65%

C=CNc1cccc2ccccc12
inactive: [1] 13.8% | [2] 11.6% | [3] 14.2% | [4] 5.85% | [5] 25.1% | [6] 14.7%

NC1=C(O)C(=O)C(c2ccccc2O)O1 (stereo unspecified)
inactive: [1] -34.6% | [2] -32.6% | [3] -19.1% | [4] -21.6% | [5] -18.6% | [6] -10.9%

Cn1ncc2c(N)nc(NCCO)nc21
inactive: [1] 1.1% | [2] 4.75% | [3] -4.75% | [4] -19.1% | [5] 13.7% | [6] -0.2%

CCOc1ccc(-n2c(O)c(N=Nc3ccccc3OC)c(=O)n(-c3ccc(OC)cc3)c2=S)cc1
inactive: [1] 18.4% | [2] -7.9% | [3] -10.3% | [4] -10.4% | [5] -4.8% | [6] 7.05%

CCCCCCCCCCCCCCCC[Si](Cl)(Cl)Cl
inactive: [1] -0.6% | [2] -10.7% | [3] -5.85% | [4] -22.6% | [5] 2.95% | [6] 10.1%

COc1ccc2cc(NC(=O)N/N=C\c3ccc([N+](=O)[O-])cc3)ccc2c1
inactive: [1] 27.1% | [2] 7.35% | [3] 19.2% | [4] -8.3% | [5] 12.9% | [6] 27.4%

CC(C(=O)O)C(C)C(=O)O (stereo unspecified)
inactive: [1] 3.3% | [2] 4.15% | [3] 9.8% | [4] 6.45% | [5] 5.1% | [6] 14.2%

CC1CCC(=N\O)/C(=N/O)C1 (stereo unspecified)
inactive: [1] 5.9% | [2] -19.3% | [3] -21.9% | [4] -12.1% | [5] 0.65% | [6] -5.3%

Cc1ccc(S(=O)(=O)CC(=O)CC(=O)C(=O)Nc2ccc(C)cc2C)cc1
inactive: [1] 2.15% | [2] -9.2% | [3] -21.1% | [4] 2% | [5] -8.55% | [6] 12.8%

O=C(/C(=C/c1ccccc1)c1ccc(Cl)cc1)c1ccccc1
inactive: [1] 12.6% | [2] 13.9% | [3] 13.7% | [4] -15.1% | [5] 5.9% | [6] -4%

COc1ccc(/C=C2\N=C(c3ccccc3)N(Nc3nnc(NN4C(=O)/C(=C/c5ccc(OC)cc5)N=C4c4ccccc4)c4ccccc34)C2=O)cc1
inactive: [1] -9.4% | [2] -10.3% | [3] 1.65% | [4] 8.7% | [5] -21.4% | [6] 4.35%

CC(C)(N)C(=O)O
inactive: [1] 1.2% | [2] 24.5% | [3] 24.6% | [4] -10.9% | [5] -12.1% | [6] -6.85%

CCOC(=O)c1nc(N(C)C)oc(=O)c1C
inactive: [1] 25.1% | [2] 33.1% | [3] 28.1% | [4] -0.7% | [5] 18.6% | [6] 13.6%

COC1CC(OC2CCC3(C)C(=CCC4C3C(OC(C)=O)C(OC(=O)CC(C)C)C3(C)C(C(C)=O)CCC43O)C2)OC(C)C1OC1CC(OC)C(OC2CC(OC)C(OC3OC(C)C(O)C(OC)C3O)C(C)O2)C(C)O1 (stereo unspecified)
inactive: [1] 31.3% | [2] 6.55% | [3] 21.4% | [4] 16.9% | [5] -1.9% | [6] -83.5%

Brc1nc(-[n+]2ccccc2)[n-]c1Br
inactive: [1] -0.75% | [2] 3.75% | [3] -13.9% | [4] -60.5% | [5] 1.5% | [6] 1.4%

CC1=NN(c2nc(N)nc(CCl)n2)C(C)(C)C1
inactive: [1] -8.1% | [2] -0.1% | [3] -6.7% | [4] -4.75% | [5] 17.1% | [6] -77.9%
